The panel holds about 83,000 compounds, 20% with a hit somewhere; the sample as a whole holds those more often.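 Compound tested at a single concentration for 48 hours in 96-well plates; a percent growth value below 10 was scored as active.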 Active and inactive are the calls of the source.

The assay relates to HL-60(TB) leukemia. Put plainly: NCI-60 one-dose screen, 48 h (100 = growth as untreated, 0 = no growth, -100 = all killed). The following applies: 10 µM unless noted.
Consider `CC1(C)CC(OCCCC[P+](c2ccccc2)(c2ccccc2)c2ccccc2)CC(C)(C)N1O`, for which the growth is -37.4% (active).
`Cc1nc(NC(=O)COc2cccc(/C=C3\COc4ccccc4C3=O)c2)sc1C`: the growth is -61.4% (active).
To `CC(C)(C)c1nc(-c2cccc(NS(=O)(=O)c3c(F)cccc3F)c2F)c(-c2ccnc(N)n2)s1` belongs 35.1% (inactive); to `COc1c(N2CC3CCCN(C(C)=O)C3C2)c(F)cc2c(=O)c(C(=O)N[C@H]3C(O)[C@@H](O)C(CO)O[C@H]3O)cn(C3CC3)c12` (stereo partly specified), 103% (inactive).
Consider `COC(=O)Cc1nc(C#N)c(N(C)C)o1`, for which the growth was 99.5% (inactive).
In the case of `O=C1OCC2=C1C(c1ccncc1)c1cc3c(cc1N2CCO)OCO3` (stereo unspecified), the growth is 99.2% (inactive).
As to `CCOC(=O)c1cc(Cl)c(O)c(Cl)c1`, the growth was 64.9% (inactive).
Take `CCOC(=O)C/C(C)=N\NC(=O)c1ccncc1`: the growth is 99.4% (inactive).
For `COc1ccc(F)cc1/C=C/C(=O)/C=C(/C=C/c1cc(F)ccc1OC)OB(F)F`, the growth is -8.82% (active).
As for `O=C(Nc1cccc2[nH]c(C(F)(F)F)nc12)c1ccc(Br)cc1F`, the growth was 22.4% (inactive).
On to `CN(C)Cc1ccc(NC(=O)c2cncc(C#Cc3cnc(N)c4ncccc34)c2)cc1C(F)(F)F`, for which the growth was 31.1% (inactive).
To `O=C(CCc1nnc2sc(-c3ccccc3)nn12)c1nc2ccccc2[nH]1` belongs 105% (inactive).
For `O=C1c2ccccc2C(=O)c2cc(Cn3cc[n+](Cc4ccc5ccccc5c4)c3)ccc21` the value was 43% (inactive).
Regarding `C[C@H]1[C@@H]2[C@H]3CC[C@@H]4[C@@]5(C)Cc6c([nH]c7ccccc67)C(C)(C)[C@@H]5CC[C@@]4(C)[C@]3(C)CC[C@]23CO[C@]1(C)[C@@H](C(=O)/C=C/c1ccccn1)C3`, the growth is 72.4% (inactive).
Take `C[C@@H](Oc1cc(-c2cnn(C3CC4(CCCNC4)C3)c2)cnc1N)c1c(Cl)ccc(F)c1Cl` (stereo partly specified): the growth is -41% (active).
On to `O=C1CC2C=CCN2C=C1NC(=O)C1CCCCC1` (stereo unspecified), for which the growth is 101% (inactive).
In the case of `CCC1(CC)C(OC)NC(Br)=C(C#N)C1(C#N)C(N)=O` (stereo unspecified), the growth was 93.1% (inactive).
In the case of `CCC(=C(c1ccc(OCCCN(C)C)cc1)c1ccc(OCCCN(C)C)cc1)c1ccc(Cl)cc1`, the growth was -55.3% (active).
For `O=c1c2cc(Br)cc(Br)c2nc(-c2ccc(Cl)cc2)n1/N=C/c1cccc(F)c1`, the growth is 71% (inactive).
In the case of `CC1CN(CCO)CC(C)O1` (stereo unspecified), the growth is 102% (inactive).
For the compound `COc1cc(-c2nc3ccccc3[nH]2)ccc1OCC(=O)N=Nc1c(O)[nH]c2ccccc12`, the growth was 79.8% (inactive).
To `CN1C(=O)N(C)C2C1NN=c1s/c(=C\c3ccc(Cl)cc3Cl)c(=O)n12` (stereo unspecified) belongs -26.9% (active); to `C=C(C)[C@@H]1CC[C@]2(C)[C@H](CC=C3[C@@H]4CC(C)(C)CC[C@]4(CO)CC[C@]32C)[C@@]1(C)CCCN`, -68.9% (active).
With `COc1ccc(/C=N/NC(=O)c2cnn3c2NC(c2ccccc2)C3)cc1OC` (stereo unspecified), the growth is 36.4% (inactive).
`CN(C)c1ccc(/C=C/C(=O)c2ccc(NC(N)=O)cc2)cc1`: the growth was 87.3% (inactive).
Consider `O=C1/C(=C/c2cccc([N+](=O)[O-])c2)COc2ccc(O)c(O)c21`, for which the growth is -19.5% (active).

Source of the values: PubChem BioAssay (NCI).
